Bioassay records (PubChem)
IMPase cell inh = cell-permeable inhibitors of inositol monophosphatase (IMPase); CHO-M1 cells, IP1 accumulation, HTRF TR-FRET ratio; inhibition (IP1 accumulation), % at 46.1 µM; 120,000 tested, under 10 active; AID 901; active = well fitted curve in the direction sought with a large enough effect in the signal ratio, not every such curve was filed as active; inconclusive = small, poorly fitted or top-dose-only effect, or a change in a side signal; inactive = no such curve, though single readings can be large or run the other way; the % refers to the signal ratio;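 also: cells stimulated with carbachol in lithium chloride buffer; higher means more IMPase inhibition seen as more IP1 and lower FRET ratio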
Target sequence (P97697 whole entry, looked up): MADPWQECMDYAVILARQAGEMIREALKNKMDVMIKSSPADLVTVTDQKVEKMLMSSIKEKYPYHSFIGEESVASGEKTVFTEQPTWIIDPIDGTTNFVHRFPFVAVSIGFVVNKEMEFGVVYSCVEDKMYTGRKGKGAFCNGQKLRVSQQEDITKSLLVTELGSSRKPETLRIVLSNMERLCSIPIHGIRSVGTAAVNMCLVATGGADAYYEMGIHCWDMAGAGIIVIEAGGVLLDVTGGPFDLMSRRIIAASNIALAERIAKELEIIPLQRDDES
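CHO-M1, 2000 cells/well, cultured 16–30 h; cpd up to 46 uM; carbachol (50 uM solution, stimulation buffer w/ 50 mM LiCl, pH 7.4), 30 min 37C; IP-One TR-FRET, 10 min RT; Ex 320/Em 665, 620; Hill-fit AC50.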
IMPase Li inh = cell-permeable IMPase inhibitors with lithium potentiation. CHO-M1 cells, IP1 TR-FRET (IP-One), carbachol + lithium. Potency, µM (series often up to 59.4 µM), usual class: inhibitors. actives 0.35% (n = 210,000). AID 1457; active = well fitted curve in the direction sought with a large enough effect; inconclusive = small, poorly fitted or top-dose-only effect, or another doubt; inactive = no such curve, though single readings can be large; an effect the other way counts as inactive or inconclusive;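 also: IP1 builds up when IMPase is blocked and the TR-FRET signal falls; nearly all actives have a fitted effect of over 50% in size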
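CHO cells stably expressing M1 receptor (2000/well) were cultured 16–30 h, then exposed to compounds with a small lithium addition for 30 min at 37C. IP1 was measured by TR-FRET competition; AC50 from Hill fits.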
PNC assembly inh = blocks assembly of the perinucleolar compartment; PC3M PTB-GFP, PNC prevalence imaging, 16 h; active compounds read low; actives 3.1% (n = 140,000); activity change (PNC), negative = inhibition, % at 10 µM;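 active = readout at or below -70, meaning at least 70% loss of cells showing the perinucleolar compartment, a nuclear body marking cancer cells; inconclusive = readout between -30 and a set limit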
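Read-out is percentage of cells bearing a perinucleolar compartment, from automated 20x imaging of fixed, Hoechst-stained PC3M PTB-GFP cells. Cells were seeded 4 h, then exposed 16 h to compound (23 nl of library stock) in duplicate plates.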
ALOX12 inhib = inhibitors of human 12-lipoxygenase (ALOX12); P18054; actives 0.12% (n = 150,000); purified 12-hLO, xylenol orange hydroperoxide absorbance; AID 1452; Potency, µM (series often up to 57.1 µM), hits mostly inhibitors; active = well fitted curve in the direction sought with a large enough effect; inconclusive = small, poorly fitted or top-dose-only effect, or another doubt; inactive = no such curve, though single readings can be large; an effect the other way counts as inactive or inconclusive; also: nearly all actives have a fitted effect of over 55% in size
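150 nM 12hLO, 25 mM Hepes pH 7.0 + 0.01% Triton X-100; cpd preinc 15 min RT; 40 uM arachidonic acid, 30 min RT; Fe-XO 30 min; A573/A405 ratio as read-out.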
HPGD block = HPGD (human) dehydrogenase inhibition; P15428; purified HPGD, NADH fluorescence kinetic, PGE2 substrate; Potency, µM, most hits filed as inhibitors; actives 4.3% (n = 150,000); AID 894
Target sequence (P15428 whole entry, looked up): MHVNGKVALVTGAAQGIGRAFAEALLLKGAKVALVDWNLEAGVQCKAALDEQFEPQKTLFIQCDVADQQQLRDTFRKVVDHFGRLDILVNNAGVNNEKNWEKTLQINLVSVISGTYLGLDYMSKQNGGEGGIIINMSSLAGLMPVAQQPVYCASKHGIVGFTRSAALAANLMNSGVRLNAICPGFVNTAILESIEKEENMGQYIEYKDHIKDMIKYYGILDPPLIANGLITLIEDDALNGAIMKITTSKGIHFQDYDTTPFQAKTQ
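20 nM HPGD preincubated 15 min at room temperature with compound in 50 mM Tris-HCl pH 8, 0.01% Tween 20. Started with 1 mM NAD+ and 30 uM prostaglandin E2; NADH fluorescence (360/450 nm) read 5 times over 30-s intervals, last minus first.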
ALDH1A1 inh = ALDH1A1 (human) enzyme inhibition; Purified ALDH1A1, NADH fluorescence, propionaldehyde substrate; Potency, µM (titrated, usually from 75.3 µM), actives largely listed as inhibitors; actives 7.3% (n = 220,000)
Numbers stand for hits; [ ] = remark or other dose. In the library only some 11% were active in any assay of this set; here they are far more common. Unless noted, calls follow the shape of the dose curve; as a rule, active = well fitted inhibition curve with a large enough effect (not every such curve was filed as active); inconclusive = small, poorly fitted or top-dose-only effect, or another doubt; inactive = no such curve, though single readings can be large or run the other way.

For Oc1ccc(NCc2ccccc2OCc2ccc(Cl)cc2)cc1 the results were IMPase cell inh inactive.
Screening Cn1cccc1C(=O)N1CCC2(CC1)CN(C(=O)Nc1cccc(F)c1)C2 returned IMPase Li inh inactive, ALOX12 inhib inactive, HPGD block inactive and ALDH1A1 inh inactive.
`Cc1cccc(Nc2ccc(C(=O)N3CCOCC3)cn2)c1` gave IMPase Li inh inactive and ALDH1A1 inh inactive.
For O=C(NC(=S)Nc1ccc(S(=O)(=O)N2CCCCC2)cc1)c1ccc(Cl)cc1 the results were IMPase cell inh inactive, IMPase Li inh inactive, PNC assembly inh inconclusive, ALOX12 inhib inconclusive, HPGD block inconclusive and ALDH1A1 inh 0.5µM.
Screening Cc1ccc(N2C(=O)NC(NC(=O)C3CC3)(C(F)(F)F)C2=O)cc1 (stereo not given) returned IMPase Li inh inactive, PNC assembly inh -100.2, ALOX12 inhib inactive, HPGD block inactive and ALDH1A1 inh inactive.
`Cc1[nH]n(C(N)=S)c(=O)c1N=Nc1ccc(S(=O)(=O)N2CCCC2)cc1` gave IMPase cell inh inactive, IMPase Li inh inactive, PNC assembly inh inactive, ALOX12 inhib inactive, HPGD block inactive and ALDH1A1 inh 32µM.
`CC1CC(C)CN(CCOc2cccc(Cl)c2Cl)C1` (stereo not given) gave IMPase Li inh inactive, PNC assembly inh inconclusive, ALOX12 inhib inactive, HPGD block inactive and ALDH1A1 inh inactive.
`Nc1nc(Nc2ccccc2)nc2c1ncn2[C@@H]1O[C@@H](CO)[C@H](O)[C@H]1O` gave IMPase cell inh inactive, IMPase Li inh inactive, ALOX12 inhib inactive, HPGD block inactive and ALDH1A1 inh inactive.
For CCOc1ccccc1OCCCCn1c(-c2ccc(Cl)cc2)nc2ccccc2c1=O the results were IMPase cell inh inactive.
`CC(=O)Oc1ccc(C(=O)[C@H]2[C@H]3C(=O)N(c4ccc(C)cc4)C(=O)[C@H]3[C@@H]3C=CC=NN32)cc1` gave IMPase Li inh inactive, PNC assembly inh inactive, ALOX12 inhib inactive, HPGD block inconclusive and ALDH1A1 inh 20µM.
Screening Cc1ccc(Nc2ccc(C(=O)N3CCCC3)cn2)c(C)c1 returned IMPase cell inh inactive, IMPase Li inh inactive, PNC assembly inh inactive, ALOX12 inhib inactive, HPGD block 2.2µM and ALDH1A1 inh inactive.
For CN(CC(=O)NCCC1=CCCCC1)S(=O)(=O)c1ccc2c(c1)c(=O)n(C)c(=O)n2C the results were IMPase cell inh inactive, IMPase Li inh inactive, PNC assembly inh inactive, ALOX12 inhib inactive, HPGD block inactive and ALDH1A1 inh 32µM.
For CC1CCC(C(C)(C)O)CC2=C1CCC2C (stereo not given) the results were IMPase Li inh inactive, ALOX12 inhib inactive, HPGD block inactive and ALDH1A1 inh inactive.
CCOc1ccc(/C=C2\SC(=S)N(Nc3ccccc3)C2=O)cc1OC was read as IMPase Li inh inactive, PNC assembly inh inactive, ALOX12 inhib inactive, HPGD block inactive and ALDH1A1 inh 3.2µM.
`COC(=O)c1nn2c(C(F)(F)F)cc(-c3ccc(Br)o3)nc2c1Br` gave IMPase cell inh inactive, IMPase Li inh inactive, PNC assembly inh inactive, ALOX12 inhib inactive, HPGD block inactive and ALDH1A1 inh 14.1µM.
For CCCOc1ccc(C(=O)NC(C)C(=O)O)cc1 (stereo not given) the results were IMPase cell inh inactive, IMPase Li inh inactive, PNC assembly inh -106, ALOX12 inhib inactive, HPGD block inactive and ALDH1A1 inh inactive.
`Cc1ccc(S(=O)(=O)N2CCN(CC(=O)N(CC(C)C)c3c(N)n(CC(C)C)c(=O)[nH]c3=O)CC2)c(C)c1` gave IMPase cell inh inactive, IMPase Li inh inactive, PNC assembly inh -98, ALOX12 inhib inactive, HPGD block inactive and ALDH1A1 inh inactive.
